# Data taken from a collection of fitness landscapes (doi:10.1126/science.1257360).
# In all, about 140,000 sequences were measured (“enrichment ratio after two sorts for PhoP signalling”: median about 0, highest 2% from about 11 on). Many of the other results were omitted from the sample, so the highest values are more common in it than they were.
# B1: PhoQ; a variant is named by its letters at X, in order, P23837 (parent)
# chain: MKKLLRLFFPLSLRVRFLLATAAVVLVLSLAYGMVALIGYSVSFDKTTFRLLRGESNLFYTLAKWENNKLHVELPENIDKQSPTMTLIYDENGQLLWAQRDVPWLMKMIQPDWLKSNGFHEIEADVNDTSLLLSGDHSIQQQLQEVREDDDDAEMTHSVAVNVYPATSRMPKLTIVVVDTIPVELKSSYMVWSWFIYVLSANLLLVIPLLWVAAWWSLRPIEALAKEVRELEEHNRELLNPATTRELTSLVRNLNRLLKSERERYDKYRTTLTDLTHSLKTPLXXLQXXLRSLRSEKMSVSDAEPVMLEQISRISQQIGYYLHRASMRGGTLLSRELHPVAPLLDNLTSALNKVYQRKGVNISLDISPEISFVGEQNDFVEVMGNVLDNACKYCLEFVEISARQTDEHLYIVVEDDGPGIPLSKREVIFDRGQRVDTLRPGQGVGLAVAREITEQYEGKIVAGESMLGGARMEVIFGRQHSAPKDE
# Variants of: B1
# Assay: enrichment ratio after two sorts for PhoP signalling (ratio (wild type AVST 3.29)); higher = more functional
# Conditions: with PhoP (E. coli)
row,Variant,enrichment ratio
1,THDR,≤ 0.25
2,AYVL,≤ 0.25
3,MAPF,≤ 0.25
4,SDCN,4.78
5,WMRH,≤ 0.25
6,DNPC,≤ 0.25
7,SQLL,12.5
8,GYLL,≤ 0.25
9,AGLL,14.6
10,GGLL,12.7
11,TNLL,4.87
12,KYLL,≤ 0.25
13,DPLL,≤ 0.25
14,RGLL,≤ 0.25
15,MNLL,12.4
16,MCLL,8.32
17,QKGI,≤ 0.25
18,VHAG,≤ 0.25
19,IAYV,≤ 0.25
20,FDHC,≤ 0.25
21,EIDC,≤ 0.25
22,SSGH,7.6
23,QDTV,≤ 0.25
24,ILKM,≤ 0.25
25,VTLL,17.8
26,MGLL,14.3

row,Variant,enrichment ratio
1,VTLA,5.19
2,SFLL,3.56
3,MGGL,4.99
4,SALL,18.6
5,IILL,1.2
6,SLLL,5.02
7,VYLL,≤ 0.25
8,KQLL,≤ 0.25
9,STLL,16.4
10,MGRL,≤ 0.25
11,PQRH,≤ 0.25
12,LTHP,≤ 0.25
13,TKSQ,2.92
14,HTAI,≤ 0.25
15,KTTI,≤ 0.25
16,LGSF,≤ 0.25
17,YVWK,≤ 0.25
18,IDNN,≤ 0.25
19,YTLL,9.09
20,FTLL,11.6
21,EQLL,≤ 0.25
22,AHLL,9.28
23,TQLL,18.9
24,GSRL,≤ 0.25
25,ATLL,20.5
26,IQLL,0.329

row,Variant,enrichment ratio
1,GSLL,14.1
2,YYLL,≤ 0.25
3,TPLL,≤ 0.25
4,ADLL,9.99
5,VRSK,≤ 0.25
6,LRNP,≤ 0.25
7,AMGN,1.38
8,QRDR,≤ 0.25
9,FIYI,≤ 0.25
10,ITNW,≤ 0.25
11,WLSG,≤ 0.25
12,FDMD,≤ 0.25
13,MVGW,≤ 0.25
14,DRLW,≤ 0.25
15,LNLL,≤ 0.25
16,NILL,0.938
17,GICL,9.48
18,GCLL,18.3
19,GNLL,15.3
20,GTLL,12.4
21,WILL,≤ 0.25
22,QCLL,2.35
23,KCLL,≤ 0.25
24,NPLL,≤ 0.25
25,GILL,18.2
26,LTLL,3.06
